Experimental data as given in PubChem BioAssay (EPA / NIEHS).
Records with an inconclusive call do not appear. Active and inactive are the calls of the source. Rule for the calls, unless noted: active = hit-call score of the fitted dose curve at least 0.9, where 1 is the maximum; inconclusive = response in the unintended direction; inactive = score below 0.9.

Assays:
[1] = ATG_VDRE_CIS: Attagene CIS-FACTORIAL HepG2 Assay for human Vitamin D Receptor Element (VDRE) (AID 2282968; active = hit-call score of the fitted dose curve at least 0.9, where 1 is the maximum; inactive = score below 0.9); settings: HepG2 VDRE cis-reporter transcription, actives raise or lower the signal
Procedure, shortened: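 Compounds were applied for 24 h to HepG2 cells transfected with promoter-regulated reporter units. Total RNA was reverse-transcribed, and reporter amplicons were fluorescently labelled and sized by capillary electrophoresis.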

[2] = target: X-box-binding protein 1 (Homo sapiens) (UniProt P17861); assay: ATG_Xbp1_CIS: Attagene CIS-FACTORIAL HepG2 Assay for human X-box Binding Protein 1 (XBP1) (AID 2282972; active = hit-call score of the fitted dose curve at least 0.9, where 1 is the maximum; inactive = score below 0.9); settings: HepG2 XBP1 cis-element reporter, Attagene multiplex; actives raise or lower the signal
Procedure, shortened: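 Read-out: fluorescent reporter mRNA fragments resolved by capillary electrophoresis after RT-PCR. Human HepG2 liver cells carried transfected cis-promoter reporter units and were exposed to chemicals for 24 hours. Gain or loss of signal fitted relative to DMSO baseline.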

[3] = ATG_M_19_TRANS: Attagene TRANS-FACTORIAL HepG2 Assay for M19 Transcription Factor (Internal Marker) (AID 2282974); settings: HepG2 Attagene TRANS-FACTORIAL M19 internal marker reporter
Procedure, shortened: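 Using RT-PCR and capillary electrophoresis, reporter mRNA from transiently transfected human HepG2 cells was quantified following 24 h exposure; activity was fitted in the positive direction against DMSO.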

[4] = target: Glucocorticoid receptor (Homo sapiens) (UniProt P04150); assay: ATG_GR_TRANS: Attagene TRANS-FACTORIAL HepG2 Assay for human Glucocorticoid Receptor (GR) (AID 2282978); settings: HepG2 Attagene TRANS GR reporter, mRNA transcription;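 note: activators score as hits since higher reporter transcript over DMSO is fitted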
Procedure, shortened: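 Exogenous NR-GAL4 fusion activity was assessed through induced GAL4-UAS reporter transcripts in transfected human HepG2 cells, quantified after 24 h by RT-PCR and fluorescent capillary electrophoresis with DMSO as baseline.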

[5] = target: Bile acid receptor (Homo sapiens) (UniProt Q96RI1); assay: ATG_FXR_TRANS: Attagene TRANS-FACTORIAL HepG2 Assay for Farnesoid X Receptor (FXR) (AID 2282979); settings: HepG2 Attagene TRANS FXR-GAL4 reporter transcription;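 note: hits raise reporter mRNA above DMSO so AC50 marks FXR activation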
Procedure, shortened: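 Read-out: fluorescent reporter transcripts quantified by capillary electrophoresis after RT-PCR of total RNA. Source cells were HepG2 transiently carrying chimeric NR-GAL4 plus GAL4-UAS reporter units, dosed 24 h. Activity fitted upward relative to DMSO baseline.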

[6] = target: Oxysterols receptor LXR-beta (Homo sapiens) (UniProt P55055); assay: ATG_LXRb_TRANS: Attagene TRANS-FACTORIAL HepG2 Assay for human Liver X Receptor beta (LXRb) (AID 2282981); settings: HepG2 Attagene TRANS GAL4-LXRb reporter, mRNA
Procedure, shortened: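 Multiplexed reporter assay, HepG2, 24 h dosing. Fluorescence of labelled RT-PCR products after capillary electrophoresis gives transcript level; positive fitting direction relative to DMSO.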

[7] = target: Hepatocyte nuclear factor 4-alpha (Homo sapiens) (UniProt P41235); assay: ATG_HNF4a_TRANS: Attagene TRANS-FACTORIAL HepG2 Assay for human Hepatocyte Nuclear Factor 4 alpha (HNF4a) (AID 2282982); settings: HepG2 HNF4a transactivation reporter, mRNA readout
Procedure, shortened: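 Endpoint reflects transcriptional activation of a GAL4-UAS reporter by an HNF4a-GAL4 chimera in transfected HepG2 cells, 24 h post-dosing. Fluorescence from RT-PCR products separated by capillary electrophoresis; DMSO baseline.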

[8] = ATG_M_32_TRANS: Attagene TRANS-FACTORIAL HepG2 Assay for M32 Transcription Factor (Internal Marker) (AID 2282984); settings: HepG2 Attagene TRANS M32 internal marker reporter;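 note: transcript level of a background control reporter unit measured by RT-PCR and capillary electrophoresis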
Procedure, shortened: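 Internal-marker readout from a multiplexed transcription reporter panel. HepG2 cells were transfected with GAL4-UAS reporter units, treated 24 hours, and reporter transcript levels determined by fluorescence after RT-PCR and capillary separation.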

[9] = target: Transcriptional activator Myb (Homo sapiens) (UniProt P10242); assay: ATG_Myb_CIS: Attagene CIS-FACTORIAL HepG2 Assay for human Myeloblastosis (Myb) Proto-Oncogene Transcription Factor (AID 2282986; active = hit-call score of the fitted dose curve at least 0.9, where 1 is the maximum; inactive = score below 0.9); settings: HepG2 Attagene CIS-FACTORIAL Myb reporter transcription; actives raise or lower the signal
Procedure, shortened: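 In this HepG2 transient-transfection format, cis-regulated reporter mRNA is quantified 24 h post-dosing by RT-PCR with capillary electrophoresis, fitted bidirectionally to DMSO baseline.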

[10] = ATG_NFI_CIS: Attagene CIS-FACTORIAL HepG2 Assay for human Nuclear Factor I (NFI) (AID 2282989; active = hit-call score of the fitted dose curve at least 0.9, where 1 is the maximum; inactive = score below 0.9); settings: HepG2 cis-regulatory reporter, NFI response element transcription; actives raise or lower the signal
Procedure, shortened: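 Reporter transcripts were measured by RT-PCR with fluorescent primer extension and capillary electrophoresis 24 h post-treatment. HepG2 cells carried transiently transfected cis-regulated reporter constructs reporting endogenous factor activity; gain or loss fitted against DMSO baseline.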

[11] = target: Nuclear receptor subfamily 1 group I member 3 (Homo sapiens) (UniProt Q14994); assay: ATG_CAR_TRANS: Attagene TRANS-FACTORIAL HepG2 Assay for human Constitutive Androstane Receptor (CAR) (AID 2282969); settings: HepG2 Attagene TRANS-FACTORIAL CAR reporter;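 note: activators raise reporter mRNA above DMSO so AC50 marks induction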
Procedure, shortened: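 Transiently transfected HepG2, multiplex TRANS reporters (CAR-Gal4 chimera driving GAL4-UAS reporter). 24 h dosing. Readout: reporter transcript by RT-PCR + capillary electrophoresis, fluorescence intensity; positive direction vs DMSO.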

[12] = target: Estrogen receptor (Homo sapiens) (UniProt P03372); assay: ATG_ERa_TRANS: Attagene TRANS-FACTORIAL HepG2 Assay for human Estrogen Receptor alpha (ERa) (AID 2282970); settings: HepG2 Attagene TRANS ERa GAL4 reporter, mRNA
Procedure, shortened: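 Reporter mRNA induction after 24 hours, detected by fluorescent RT-PCR and capillary electrophoresis, gives the read-out. Cells are HepG2 transiently transfected with GAL4-UAS reporter transcription units responding to chimeric NR-Gal4. Activity is taken as gain of signal over DMSO baseline.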

[13] = target: Steroid hormone receptor ERR1 (Homo sapiens) (UniProt P11474); assay: ATG_ERRa_TRANS: Attagene TRANS-FACTORIAL HepG2 Assay for human Estrogen-Related Receptor alpha (ERRa) (AID 2282971); settings: HepG2 Attagene TRANS reporter, ERRa transactivation
Procedure, shortened: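 Transfected HepG2, 24 h dosing, ERRa-Gal4 chimera driving GAL4-UAS reporter. Readout: reporter mRNA via RT-PCR plus capillary electrophoresis (fluorescence). Positive direction vs DMSO control.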

[14] = ATG_GAL4_TRANS: Attagene TRANS-FACTORIAL HepG2 Assay for GAL4 (Internal Marker) (AID 2282976); settings: HepG2 Attagene TRANS GAL4 internal marker reporter
Procedure, shortened: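 RT-PCR/capillary electrophoresis readout of reporter mRNA. HepG2, transient MRTU transfection (GAL4-UAS reporters), 24 h compound exposure. Background-control endpoint, positive direction vs DMSO baseline.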

[15] = target: Estrogen-related receptor gamma (Homo sapiens) (UniProt P62508); assay: ATG_ERRg_TRANS: Attagene TRANS-FACTORIAL HepG2 Assay for human Estrogen-Related Receptor gamma (ERRg) (AID 2282977); settings: HepG2 Attagene TRANS reporter, ERRg transactivation;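 note: hits increase reporter signal over DMSO so potencies reflect activators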
Procedure, shortened: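 Exogenous NR-Gal4 chimera activity measured as reporter transcript induction after 24 h in transiently transfected HepG2 cells. RNA reverse-transcribed, PCR-amplified, 6-FAM-labelled and resolved by capillary electrophoresis; increase over DMSO baseline.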

[16] = target: Oxysterols receptor LXR-alpha (Homo sapiens) (UniProt Q13133); assay: ATG_LXRa_TRANS: Attagene TRANS-FACTORIAL HepG2 Assay for human Liver X Receptor alpha (LXRa) (AID 2282980); settings: HepG2 Attagene TRANS reporter, LXRa transactivation
Procedure, shortened: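 Read-out: reporter transcript levels by RT-PCR plus capillary electrophoresis, fluorescence intensity. Transiently transfected HepG2, exogenous NR-GAL4 chimera, GAL4-UAS reporters; 24 h compound exposure. Activity = increase over DMSO negative control.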

[17] = ATG_M_06_TRANS: Attagene TRANS-FACTORIAL HepG2 Assay for M06 Transcription Factor (Internal Marker) (AID 2282983); settings: HepG2 Attagene TRANS M06 internal marker reporter
Procedure, shortened: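 Read-out: fluorescent reporter cDNA fragments resolved by capillary electrophoresis after RT-PCR and HpaI cut. Source cells were HepG2 carrying transfected multi-reporter GAL4 constructs, dosed 24 h. Increase over DMSO control analysed.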

[18] = target: Nuclear receptor subfamily 4 group A member 2 (Homo sapiens) (UniProt P43354); assay: ATG_NURR1_TRANS: Attagene TRANS-FACTORIAL HepG2 Assay for human Nuclear Receptor Related Protein 1 (NURR1) (AID 2282985); settings: HepG2 Attagene TRANS reporter, mRNA readout
Procedure, shortened: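 Endpoint: reporter mRNA increase relative to DMSO. HepG2 cells transfected with reporter units, treated 24 h; RNA processed by RT-PCR, labelling, HpaI digestion and capillary electrophoresis.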

[19] = target: Nuclear respiratory factor 1 (Homo sapiens) (UniProt Q16656); assay: ATG_NRF1_CIS: Attagene CIS-FACTORIAL HepG2 Assay for human Nuclear Respiratory Factor 1 (NRF1) Orphan Gene (AID 2282987; active = hit-call score of the fitted dose curve at least 0.9, where 1 is the maximum; inactive = score below 0.9); settings: HepG2 NRF1 cis-element reporter, Attagene multiplex; actives raise or lower the signal
Procedure, shortened: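 Using DMSO as baseline, gain- or loss-of-signal was fitted for reporter mRNA levels in HepG2 cells transiently transfected with cis-regulated reporter units. Samples were taken 24 h after dosing and read by RT-PCR with capillary electrophoresis.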

Measured: AC50

Nuclear respiratory factor 1 (Homo sapiens), sequence (Q16656 whole entry, looked up): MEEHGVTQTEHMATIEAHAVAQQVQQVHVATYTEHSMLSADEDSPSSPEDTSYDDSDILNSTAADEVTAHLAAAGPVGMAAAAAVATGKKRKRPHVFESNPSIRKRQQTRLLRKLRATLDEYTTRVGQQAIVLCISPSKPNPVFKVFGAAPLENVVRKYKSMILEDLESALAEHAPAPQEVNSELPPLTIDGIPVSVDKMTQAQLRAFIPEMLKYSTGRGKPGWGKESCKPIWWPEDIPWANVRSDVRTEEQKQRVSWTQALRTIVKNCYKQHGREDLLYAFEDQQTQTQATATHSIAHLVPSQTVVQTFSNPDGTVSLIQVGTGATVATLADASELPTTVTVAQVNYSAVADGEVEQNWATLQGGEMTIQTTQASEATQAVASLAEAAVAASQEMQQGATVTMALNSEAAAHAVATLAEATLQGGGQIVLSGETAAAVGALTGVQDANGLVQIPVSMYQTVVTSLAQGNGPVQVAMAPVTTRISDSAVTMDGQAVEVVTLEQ
Nuclear receptor subfamily 1 group I member 3 (Homo sapiens), sequence (Q14994 whole entry, looked up, the tested form may be a part): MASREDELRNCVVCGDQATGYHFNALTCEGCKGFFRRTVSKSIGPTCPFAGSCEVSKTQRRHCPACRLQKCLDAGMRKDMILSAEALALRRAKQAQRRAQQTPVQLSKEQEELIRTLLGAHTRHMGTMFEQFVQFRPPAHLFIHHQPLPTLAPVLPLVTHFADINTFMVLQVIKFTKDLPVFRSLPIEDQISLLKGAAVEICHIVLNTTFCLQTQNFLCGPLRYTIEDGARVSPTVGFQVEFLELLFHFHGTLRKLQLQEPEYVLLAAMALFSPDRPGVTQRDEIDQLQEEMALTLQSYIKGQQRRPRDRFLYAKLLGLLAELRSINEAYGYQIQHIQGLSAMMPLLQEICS
Nuclear receptor subfamily 4 group A member 2 (Homo sapiens), sequence (P43354 whole entry, looked up): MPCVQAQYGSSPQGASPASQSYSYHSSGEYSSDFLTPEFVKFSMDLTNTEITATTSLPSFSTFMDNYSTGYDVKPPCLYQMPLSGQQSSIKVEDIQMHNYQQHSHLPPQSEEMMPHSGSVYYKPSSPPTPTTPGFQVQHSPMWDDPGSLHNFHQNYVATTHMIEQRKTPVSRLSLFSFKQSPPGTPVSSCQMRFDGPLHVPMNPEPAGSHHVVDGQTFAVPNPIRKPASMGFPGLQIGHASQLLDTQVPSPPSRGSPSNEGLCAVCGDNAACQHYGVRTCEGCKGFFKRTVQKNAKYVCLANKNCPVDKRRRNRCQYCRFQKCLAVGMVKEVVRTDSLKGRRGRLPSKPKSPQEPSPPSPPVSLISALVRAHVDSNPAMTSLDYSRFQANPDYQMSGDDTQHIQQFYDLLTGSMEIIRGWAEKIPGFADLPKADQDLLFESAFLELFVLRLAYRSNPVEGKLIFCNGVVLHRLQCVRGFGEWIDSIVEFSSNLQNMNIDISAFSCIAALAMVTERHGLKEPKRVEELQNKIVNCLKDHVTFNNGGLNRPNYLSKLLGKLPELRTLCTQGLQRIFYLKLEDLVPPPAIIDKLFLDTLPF
X-box-binding protein 1 (Homo sapiens), sequence (P17861 whole entry, looked up, the tested form may be a part): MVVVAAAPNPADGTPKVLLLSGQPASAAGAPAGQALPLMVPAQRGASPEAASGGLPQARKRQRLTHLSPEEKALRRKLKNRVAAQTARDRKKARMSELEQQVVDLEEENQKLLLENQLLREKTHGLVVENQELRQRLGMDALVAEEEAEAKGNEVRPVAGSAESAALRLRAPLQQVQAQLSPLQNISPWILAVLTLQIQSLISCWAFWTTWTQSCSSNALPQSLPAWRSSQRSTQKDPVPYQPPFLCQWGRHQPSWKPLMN
Steroid hormone receptor ERR1 (Homo sapiens), sequence (P11474 whole entry, looked up, the tested form may be a part): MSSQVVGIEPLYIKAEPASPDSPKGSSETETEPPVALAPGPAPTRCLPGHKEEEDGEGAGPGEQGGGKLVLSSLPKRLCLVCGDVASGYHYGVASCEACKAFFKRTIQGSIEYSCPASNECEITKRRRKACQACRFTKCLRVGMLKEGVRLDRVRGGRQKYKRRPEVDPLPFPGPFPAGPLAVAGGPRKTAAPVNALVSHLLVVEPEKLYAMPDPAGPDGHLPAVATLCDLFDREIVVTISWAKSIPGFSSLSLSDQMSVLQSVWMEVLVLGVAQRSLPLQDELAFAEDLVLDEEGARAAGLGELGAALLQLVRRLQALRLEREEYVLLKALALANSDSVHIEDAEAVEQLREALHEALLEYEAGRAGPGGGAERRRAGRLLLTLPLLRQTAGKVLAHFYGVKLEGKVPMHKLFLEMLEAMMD
Transcriptional activator Myb (Homo sapiens), sequence (P10242 whole entry, looked up): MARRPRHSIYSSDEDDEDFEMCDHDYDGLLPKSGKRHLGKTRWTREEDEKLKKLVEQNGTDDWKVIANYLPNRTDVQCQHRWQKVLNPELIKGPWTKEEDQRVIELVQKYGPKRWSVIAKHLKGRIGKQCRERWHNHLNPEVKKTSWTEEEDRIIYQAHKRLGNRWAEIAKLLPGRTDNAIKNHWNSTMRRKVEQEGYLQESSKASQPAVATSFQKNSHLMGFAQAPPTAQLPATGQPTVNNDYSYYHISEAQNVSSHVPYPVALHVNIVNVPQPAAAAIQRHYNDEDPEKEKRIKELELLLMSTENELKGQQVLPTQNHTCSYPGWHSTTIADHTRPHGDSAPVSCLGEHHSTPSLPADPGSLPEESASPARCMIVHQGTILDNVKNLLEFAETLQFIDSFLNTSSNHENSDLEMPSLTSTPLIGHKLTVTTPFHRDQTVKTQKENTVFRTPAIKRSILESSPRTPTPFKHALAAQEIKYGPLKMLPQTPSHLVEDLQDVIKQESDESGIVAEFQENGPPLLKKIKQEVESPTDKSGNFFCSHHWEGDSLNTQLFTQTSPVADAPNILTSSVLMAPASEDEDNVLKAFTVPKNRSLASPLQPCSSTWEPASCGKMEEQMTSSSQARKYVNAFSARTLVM
Oxysterols receptor LXR-beta (Homo sapiens), sequence (P55055 whole entry, looked up, the tested form may be a part): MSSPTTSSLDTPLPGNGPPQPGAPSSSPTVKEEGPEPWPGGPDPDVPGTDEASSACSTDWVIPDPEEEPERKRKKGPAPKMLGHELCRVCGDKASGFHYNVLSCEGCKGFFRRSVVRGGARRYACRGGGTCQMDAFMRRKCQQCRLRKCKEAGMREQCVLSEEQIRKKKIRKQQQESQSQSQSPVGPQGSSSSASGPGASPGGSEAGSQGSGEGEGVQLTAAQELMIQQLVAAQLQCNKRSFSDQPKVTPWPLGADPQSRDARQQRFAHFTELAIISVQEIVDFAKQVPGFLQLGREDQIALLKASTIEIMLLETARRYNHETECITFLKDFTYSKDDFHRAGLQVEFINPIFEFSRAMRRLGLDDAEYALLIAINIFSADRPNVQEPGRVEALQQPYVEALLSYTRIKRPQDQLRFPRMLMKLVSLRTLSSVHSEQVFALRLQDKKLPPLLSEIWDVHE
Estrogen-related receptor gamma (Homo sapiens), sequence (P62508 whole entry, looked up, the tested form may be a part): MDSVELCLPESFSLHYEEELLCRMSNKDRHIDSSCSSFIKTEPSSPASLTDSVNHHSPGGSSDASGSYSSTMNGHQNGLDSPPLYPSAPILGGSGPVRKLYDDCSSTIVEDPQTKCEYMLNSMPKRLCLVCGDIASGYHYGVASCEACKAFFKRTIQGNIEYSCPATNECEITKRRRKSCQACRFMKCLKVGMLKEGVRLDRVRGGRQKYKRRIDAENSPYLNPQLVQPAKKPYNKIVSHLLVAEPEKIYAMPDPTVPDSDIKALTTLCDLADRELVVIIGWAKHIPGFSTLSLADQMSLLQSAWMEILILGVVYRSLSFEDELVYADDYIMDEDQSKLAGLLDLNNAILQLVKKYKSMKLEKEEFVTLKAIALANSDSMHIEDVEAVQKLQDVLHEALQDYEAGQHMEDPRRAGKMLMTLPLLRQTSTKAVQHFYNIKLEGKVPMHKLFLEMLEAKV
Oxysterols receptor LXR-alpha (Homo sapiens), sequence (Q13133 whole entry, looked up, the tested form may be a part): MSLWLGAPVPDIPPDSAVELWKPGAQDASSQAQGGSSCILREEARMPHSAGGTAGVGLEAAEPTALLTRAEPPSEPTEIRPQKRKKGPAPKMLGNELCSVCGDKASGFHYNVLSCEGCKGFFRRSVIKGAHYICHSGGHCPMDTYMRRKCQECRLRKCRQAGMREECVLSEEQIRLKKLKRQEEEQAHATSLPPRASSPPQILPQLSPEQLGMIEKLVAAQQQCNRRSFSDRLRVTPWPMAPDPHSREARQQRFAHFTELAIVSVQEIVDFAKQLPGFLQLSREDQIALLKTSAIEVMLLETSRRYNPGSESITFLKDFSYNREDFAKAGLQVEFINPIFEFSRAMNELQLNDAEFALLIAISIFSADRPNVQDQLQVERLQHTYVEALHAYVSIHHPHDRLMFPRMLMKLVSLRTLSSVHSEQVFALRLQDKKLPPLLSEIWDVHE
Glucocorticoid receptor (Homo sapiens), sequence (P04150 whole entry, looked up, the tested form may be a part): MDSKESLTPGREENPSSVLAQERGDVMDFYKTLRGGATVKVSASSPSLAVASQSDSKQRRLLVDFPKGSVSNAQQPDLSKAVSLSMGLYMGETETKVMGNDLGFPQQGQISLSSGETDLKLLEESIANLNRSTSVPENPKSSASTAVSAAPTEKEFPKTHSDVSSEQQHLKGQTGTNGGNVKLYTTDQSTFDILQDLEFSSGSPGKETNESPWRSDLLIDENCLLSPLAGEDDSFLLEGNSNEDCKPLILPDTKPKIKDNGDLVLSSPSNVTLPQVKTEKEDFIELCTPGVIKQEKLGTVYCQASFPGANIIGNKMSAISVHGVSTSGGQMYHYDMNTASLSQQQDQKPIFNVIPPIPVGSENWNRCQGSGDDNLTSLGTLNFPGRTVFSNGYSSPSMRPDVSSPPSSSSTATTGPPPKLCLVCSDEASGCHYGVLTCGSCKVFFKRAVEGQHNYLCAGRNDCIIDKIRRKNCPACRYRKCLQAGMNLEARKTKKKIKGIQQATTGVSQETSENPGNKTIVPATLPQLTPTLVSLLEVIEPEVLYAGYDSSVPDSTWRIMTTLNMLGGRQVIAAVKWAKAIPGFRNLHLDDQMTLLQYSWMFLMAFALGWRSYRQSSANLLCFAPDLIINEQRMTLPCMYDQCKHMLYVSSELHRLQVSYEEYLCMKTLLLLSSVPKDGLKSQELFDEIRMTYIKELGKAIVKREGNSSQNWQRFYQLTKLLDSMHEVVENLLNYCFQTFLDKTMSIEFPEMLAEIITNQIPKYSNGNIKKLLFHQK

CCCCCCCCCCCCOC(=O)c1cc(O)c(O)c(O)c1
inactive: [1] | [3] | [4] | [6] | [7] | [8] | [9] | [10]
active: [2] 11.1 µM | [5] 45.1 µM

C=CC(=C)CC/C=C(\C)CCC=C(C)C
not listed: [1] | [3] | [4] | [7]
inactive: all other assays above

O=C(O)CCC(F)(F)C(F)(F)C(F)(F)C(F)(F)C(F)(F)F
not listed: [3] | [11] | [12] | [14] | [15] | [16]
inactive: all other assays above

Cc1ccc(S(=O)(=O)O)cc1
inactive: [1] | [2] | [7] | [17] | [8] | [9] | [19] | [10]

CCCCCCCCCCCCCCCCCC[N+](C)(C)Cc1ccccc1
active: [7] 50 µM
not listed: [1] | [3] | [18]
inactive: all other assays above

c1ccc2c(c1)CCC2
inactive: [1] | [2] | [14] | [4] | [5] | [6] | [9] | [19] | [10]

CCO[Si](CCC1CCC2OC2C1)(OCC)OCC (stereo unspecified)
not listed: [1] | [7] | [13] | [18] | [19]
inactive: all other assays above

CCCCC(CC)C(=O)O (stereo unspecified)
not listed: [1] | [4] | [5] | [6] | [11] | [12] | [13] | [15]
inactive: all other assays above
